According to PubChem BioAssay (NCI):
About 83,000 compounds went through this panel and 20% of them were active in at least one assay; those are over-represented in the sample as a whole.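 Note: values are percent growth. 100 is the growth of untreated cells, values between 100 and 0 indicate rising inhibition; between -100 and 0 indicates cell death.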 A number with no mark means an inactive call. The source made the active and inactive calls. The calls were made as follows: active = growth percent below 10; inactive = the rest.

These molecules were tested on MDA-MB-468 breast (assay: NCI-60 one-dose screen, 48 h (100 = growth as untreated, 0 = no growth, -100 = all killed)). Details: 10 µM unless noted.
Work on O=C(O)/C=C/c1ccc2c(c1)CCC2 yielded a growth of 104%. With CCOC(=O)c1nc2c3ccccc3cnn2c1C(=O)c1ccc(OC)cc1 the growth was 105%. O=C(Cn1cc(CO)nn1)Nc1nc2ccccc2s1 showed a growth of 101%. With CN1CCN(c2cnc(C(=O)Nc3cc(F)cc4cccnc34)cn2)CC1 the growth was 9.54% (active). In the case of Cc1c2cc[nH]c(=O)c2c(C)c2c1[nH]c1cc(OCCN3CCN(C)CC3)ccc12, the growth is reported as -12.4% (active). For COc1cc2cc(Oc3ccc(NC(=O)Nc4ccc(C(F)(F)F)cc4)cc3)c(C)nc2cc1OC, the growth was 40.1%. For N#CCCCCCn1c2ccccc2c2c3[nH]c(=O)[nH]c(=O)c3c3c4ccccc4n(CCCCCC#N)c3c21, the growth was 69.7%. With O=S(=O)(NCCNc1cc(-c2cn(-c3ccccc3)nc2-c2cccc(O)c2)ccn1)c1ccccc1 the growth was 34.2%. COc1ccc(NC2=C(Br)C(=O)C(C)=C(C)C2=O)cc1 was tested, and the growth was -59% (active). For O=C1c2cccc3cccc(c23)C(=O)N1CCCCCCCCCCN1C(=O)c2cccc3cccc(c23)C1=O, the growth was 112%. Cc1ccc(C(=NN=C(N)N)c2ccc(C)cc2)cc1 was tested, and the growth was -42.5% (active). In the case of Nc1ccccc1NC(=O)c1ccc(CN2CCC/C(=C\c3cccc(Cl)c3)C2=O)cc1, the growth is reported as -10.1% (active). In the case of CCNCCCn1c2c(c3ccc([N+](=O)[O-])cc3c1=O)C(=O)c1cc(OC)cnc1-2, the growth is reported as -34.3% (active). Molecule COc1cc(-c2n/c(=C\c3c(O)[nH]c4ccc(Cl)cc34)cc3c2=Nc2ccccc2-3)cc(OC)c1OC has a growth of 30.5%. With COc1ncc(-c2ccc3ncnc(Nc4cccc(Cl)c4)c3c2)cc1NS(=O)(=O)C1CC1 the growth was -43.9% (active). COc1cc2c(cc1OC)C(=O)C(Br)CC2 (stereo not given) gave a growth of 24.7%. Oc1c(C(Nc2ccccc2)c2ccccc2)ccc2cccnc12 (stereo not given) showed a growth of 17.8%. COc1ccc(/C=C/C(=O)c2cc3c(N)c(C(=O)Nc4cccc5ccccc45)sc3nc2C)cc1 showed a growth of 58.5%. COc1cc2cc(C(=O)Nc3ccccc3)c(N)nc2cc1OC was tested, and the growth was -81.5% (active). C=C(C)C(C(=O)OCC)(C(=O)OCC)C(C)C showed a growth of 109%. Molecule COc1ccc(-c2cc(=O)oc3c4c(ccc23)OCN(Cc2ccc(F)cc2)C4)cc1 has a growth of 16.1%. S=c1nc(-c2ccccn2)c(-c2ccccn2)n[nH]1 showed a growth of 108%. N#C/C(=C\c1ccc(-c2ccc(Cl)cc2)o1)C(=O)Nc1ncc(Cc2ccc(Br)cc2)s1 gave a growth of 25.7%. O=S1(=O)N(Cc2ccccc2)[C@@H](Cc2ccccc2)[C@H](O)[C@H](O)[C@H](Cc2ccccc2)N1Cc1ccccc1 was tested, and the growth was -27.7% (active). For NC(=O)c1cc(-c2ccc3ncnc(N4CCc5cc(F)c(Cl)cc54)c3c2)cnc1N, the growth was -35.3% (active). N#CCCN(CCO)c1ccccc1 was tested, and the growth was 97.3%. With CN1c2ccccc2[C@]2(Cc3ccccc3)Cc3ccccc3N[C@H]12 the growth was 115%. Molecule COc1cc(-c2cc(/C=C/C(C)=O)[nH]n2)cc(OC)c1OC has a growth of 54.5%. With CC(=O)OCCCCN1C=C/C(=C\C(=O)n2ccc3ccccc32)c2ccccc21 the growth was 98.4%. Molecule COc1ccc2c(c1)C(C)Cc1c(N(C)C)ncnc1N2C (stereo not given) has a growth of 29.9%. With CCOC(=O)c1c(C)nc2ccccc2c1/C=C/c1ccc(OC)cc1 the growth was 20.6%. O=c1[nH]nnc2cc(Cl)ccc12 was tested, and the growth was 104%. Molecule CC(C)c1ccc(C(=O)Nc2sc3cc(O)ccc3c2C#N)cc1 has a growth of 12.5%. Work on Oc1ccc(OCCOc2ccc(O)cc2)cc1 yielded a growth of 94.6%. COC(=O)/C=C1/SC(=Nc2ccc([N+](=O)[O-])cc2)N(CCc2c[nH]c3ccccc23)C1=O showed a growth of 86%. In the case of CN1CCN(Cc2ccc(NC(=O)c3cncc(C#Cc4ncc5cnccn45)c3)cc2C(F)(F)F)CC1, the growth is reported as 86.7%. Work on CCC(c1ccc(OC)cc1)C(CC)c1ccc(O)c(CN2CCCCC2)c1 (stereo not given) yielded a growth of 22.9%. With [2H]c1nc(Nc2ncc(F)c(-c3cc(F)c4nc(C)n(C(C)C)c4c3)n2)c([2H])c([2H])c1CN1CCN(CC)CC1 the growth was 90.1%. With C/C=C/[C@@H]1C=C[C@@H]2C[C@H](C)CC[C@H]2[C@]1(C)/C(O)=C1/C(=O)[C@H](CO)N(C)C1=O the growth was 65.5%. In the case of C=CCc1c(O)c(C(=O)/C=C/c2ccc(Cl)cc2)c(OC)c2ccoc12, the growth is reported as 19.9%.
